For eight sequences, binding signal results are on record in paper PMC7862700, “An all-to-all approach to the identification of sequence-specific readers for epigenetic DNA modifications on cytosine”.

Common to all, as to experiment: DAPPL (digital affinity profiling via proximity ligation, sequencing); 10 mM Tris-HCl pH 7.5, 50 mM NaCl, 1 mM DTT, 4% glycerol, room temperature, 30 min; GST-TFs on glutathione beads, 16-mer random dsDNA library, 0.1% formaldehyde crosslink after washing; high values mean tight binding
Holding throughout (conditions): protein: recombinant; tags: N-terminal GST; dsDNA, one strand shown

Experiment [1] deals with T1, ERF (Homo sapiens, UniProt P50548 1-548).
T1 sequence: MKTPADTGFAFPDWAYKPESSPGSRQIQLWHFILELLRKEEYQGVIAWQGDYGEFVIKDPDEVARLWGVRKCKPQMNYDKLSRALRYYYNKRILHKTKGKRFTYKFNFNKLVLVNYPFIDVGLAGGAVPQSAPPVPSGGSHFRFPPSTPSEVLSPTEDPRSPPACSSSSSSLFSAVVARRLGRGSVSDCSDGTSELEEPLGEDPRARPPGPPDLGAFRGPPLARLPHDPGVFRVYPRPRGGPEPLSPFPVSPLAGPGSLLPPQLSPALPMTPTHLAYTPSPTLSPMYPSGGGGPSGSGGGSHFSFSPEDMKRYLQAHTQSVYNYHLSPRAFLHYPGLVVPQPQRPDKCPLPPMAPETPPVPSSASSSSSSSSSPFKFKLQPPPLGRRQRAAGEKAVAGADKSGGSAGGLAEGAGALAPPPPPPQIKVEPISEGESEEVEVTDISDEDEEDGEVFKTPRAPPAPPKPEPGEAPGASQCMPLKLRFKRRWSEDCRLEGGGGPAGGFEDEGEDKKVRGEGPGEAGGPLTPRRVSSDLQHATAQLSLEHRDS
An outline of the steps:
(§1)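 Binding signal is given per hexamer as its read frequency for a factor divided by its frequency in the tag-only sample. GST-fused human transcription factors were expressed in yeast, captured on glutathione beads, barcoded with DNA and pooled with that sample, then incubated with 200 nmole of a 16-mer random double-stranded DNA library in Tris/NaCl/DTT/glycerol buffer for 30 min at room temperature. The pools were then washed, crosslinked, proximity-ligated, amplified by PCR and sequenced on an Illumina NextSeq500.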

In experiment [2] the target is T2, ETV3L (Homo sapiens, UniProt Q6ZN32 1-361).
T2 sequence: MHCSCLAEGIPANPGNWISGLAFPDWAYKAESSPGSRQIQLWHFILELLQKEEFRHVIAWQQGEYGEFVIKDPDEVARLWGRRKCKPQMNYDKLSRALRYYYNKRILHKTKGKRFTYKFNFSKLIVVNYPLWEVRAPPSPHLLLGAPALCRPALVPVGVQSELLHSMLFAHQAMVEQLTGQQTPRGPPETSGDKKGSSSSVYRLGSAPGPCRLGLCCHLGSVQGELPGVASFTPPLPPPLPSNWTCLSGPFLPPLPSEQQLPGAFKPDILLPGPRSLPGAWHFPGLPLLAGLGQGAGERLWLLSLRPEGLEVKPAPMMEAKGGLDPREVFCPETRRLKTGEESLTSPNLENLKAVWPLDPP
In a few lines:
as §1

Experiment [3] concerns the target T3, ETS2 (Homo sapiens, UniProt P15036 1-469).
T3 sequence: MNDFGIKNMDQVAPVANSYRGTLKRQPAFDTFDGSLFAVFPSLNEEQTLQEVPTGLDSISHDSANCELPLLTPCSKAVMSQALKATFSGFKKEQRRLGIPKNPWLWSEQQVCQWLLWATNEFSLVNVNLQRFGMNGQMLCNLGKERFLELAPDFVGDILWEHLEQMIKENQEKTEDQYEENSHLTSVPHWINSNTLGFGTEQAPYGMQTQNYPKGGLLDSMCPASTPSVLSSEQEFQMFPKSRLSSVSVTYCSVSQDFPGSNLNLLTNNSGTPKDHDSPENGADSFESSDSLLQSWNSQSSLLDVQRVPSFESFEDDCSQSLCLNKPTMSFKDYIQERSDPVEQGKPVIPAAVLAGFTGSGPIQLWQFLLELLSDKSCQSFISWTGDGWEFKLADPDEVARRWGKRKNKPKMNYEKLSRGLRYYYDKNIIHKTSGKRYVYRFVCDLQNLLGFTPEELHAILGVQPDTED
In a few lines:
as §1

The target of experiment [4] is T4, SPDEF (Homo sapiens, UniProt O95238 1-335).
T4 sequence: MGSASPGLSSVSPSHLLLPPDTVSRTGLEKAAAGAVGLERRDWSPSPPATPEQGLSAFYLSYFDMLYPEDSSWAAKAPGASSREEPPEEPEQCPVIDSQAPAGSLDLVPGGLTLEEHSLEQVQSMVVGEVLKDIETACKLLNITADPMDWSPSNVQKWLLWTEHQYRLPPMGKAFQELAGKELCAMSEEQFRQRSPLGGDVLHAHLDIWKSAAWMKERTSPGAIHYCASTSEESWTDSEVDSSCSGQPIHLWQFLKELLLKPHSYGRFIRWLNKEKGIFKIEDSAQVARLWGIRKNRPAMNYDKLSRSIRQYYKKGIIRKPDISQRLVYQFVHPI
An outline of the steps:
as §1

Experiment [5] addresses T5, ETV7 (Homo sapiens, UniProt Q9Y603 1-341).
T5 sequence: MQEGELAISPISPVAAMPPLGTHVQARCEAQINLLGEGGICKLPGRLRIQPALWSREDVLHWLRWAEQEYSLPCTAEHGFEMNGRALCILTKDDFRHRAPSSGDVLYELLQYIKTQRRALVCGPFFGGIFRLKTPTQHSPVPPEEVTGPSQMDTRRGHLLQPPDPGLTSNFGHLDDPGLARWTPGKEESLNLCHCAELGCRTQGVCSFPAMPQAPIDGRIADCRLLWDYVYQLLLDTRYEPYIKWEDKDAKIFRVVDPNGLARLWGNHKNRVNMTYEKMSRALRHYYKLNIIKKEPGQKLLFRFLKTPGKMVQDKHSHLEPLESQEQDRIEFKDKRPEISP
In a few lines: as §1

The target in experiment [6] is T6, ELF5 (Homo sapiens, UniProt Q9UKW6-2 1-255).
T6 sequence: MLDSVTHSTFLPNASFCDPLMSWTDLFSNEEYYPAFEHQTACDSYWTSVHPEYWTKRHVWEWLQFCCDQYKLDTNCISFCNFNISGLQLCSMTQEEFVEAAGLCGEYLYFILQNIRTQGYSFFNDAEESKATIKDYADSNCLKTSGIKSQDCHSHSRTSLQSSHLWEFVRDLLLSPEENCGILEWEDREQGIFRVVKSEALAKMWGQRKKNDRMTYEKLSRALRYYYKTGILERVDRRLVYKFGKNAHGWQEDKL
In a few lines:
as §1

In experiment [7] the target is T7, ETV3 (Homo sapiens, UniProt P41162-2 1-143).
T7 sequence: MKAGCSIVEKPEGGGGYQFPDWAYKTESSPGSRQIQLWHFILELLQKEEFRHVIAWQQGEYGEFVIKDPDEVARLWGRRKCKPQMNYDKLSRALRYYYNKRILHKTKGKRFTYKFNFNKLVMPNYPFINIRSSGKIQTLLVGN
An outline of the steps:
as §1

In experiment [8] the target is ETV6 (Homo sapiens, UniProt P41212 1-452). In a few lines:
as §1

Chain of ETV6 (P41212 whole entry): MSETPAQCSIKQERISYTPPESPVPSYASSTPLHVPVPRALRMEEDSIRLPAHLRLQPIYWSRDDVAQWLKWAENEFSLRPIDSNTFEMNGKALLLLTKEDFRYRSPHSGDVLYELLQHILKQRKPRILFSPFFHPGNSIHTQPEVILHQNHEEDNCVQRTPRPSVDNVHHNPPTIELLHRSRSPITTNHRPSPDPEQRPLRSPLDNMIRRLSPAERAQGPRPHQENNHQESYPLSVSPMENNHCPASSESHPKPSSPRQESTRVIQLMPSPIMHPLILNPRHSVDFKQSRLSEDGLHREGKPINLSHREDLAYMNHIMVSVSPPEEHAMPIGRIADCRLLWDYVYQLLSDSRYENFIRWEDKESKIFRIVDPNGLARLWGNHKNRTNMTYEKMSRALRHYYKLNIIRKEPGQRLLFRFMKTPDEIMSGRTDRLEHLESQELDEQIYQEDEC

As for CCTTCC, the binding signal in experiment [1] is 2.26 fold enrichment (6-mer frequency, TF over GST control); in experiment [2], 2.48 fold enrichment (6-mer frequency, TF over GST control); in experiment [3], 2.41 fold enrichment (6-mer frequency, TF over GST control); in experiment [4], 2.44 fold enrichment (6-mer frequency, TF over GST control); in experiment [5], 2.45 fold enrichment (6-mer frequency, TF over GST control); in experiment [6], 3.65 fold enrichment (6-mer frequency, TF over GST control). Besides, the binding signal in experiment [7] was 2.88 fold enrichment (6-mer frequency, TF over GST control); in experiment [8], 2.74 fold enrichment (6-mer frequency, TF over GST control).

As to CGATTT, the binding signal in experiment [1] is 1.09 fold enrichment (6-mer frequency, TF over GST control); in experiment [2], 1.17 fold enrichment (6-mer frequency, TF over GST control); in experiment [3], 1.26 fold enrichment (6-mer frequency, TF over GST control); in experiment [4] it was 1.07 fold enrichment (6-mer frequency, TF over GST control); in experiment [5], 1.13 fold enrichment (6-mer frequency, TF over GST control); in experiment [6], 1.13 fold enrichment (6-mer frequency, TF over GST control). Besides, the binding signal in experiment [7] was 1.18 fold enrichment (6-mer frequency, TF over GST control); in experiment [8] it was 1.22 fold enrichment (6-mer frequency, TF over GST control).

Turning to ATAGTA, the binding signal in experiment [1] was 1.23 fold enrichment (6-mer frequency, TF over GST control); in experiment [2], 1.11 fold enrichment (6-mer frequency, TF over GST control); in experiment [3], 1.06 fold enrichment (6-mer frequency, TF over GST control); in experiment [4], 1.07 fold enrichment (6-mer frequency, TF over GST control); in experiment [5] it was 1.3 fold enrichment (6-mer frequency, TF over GST control); in experiment [6], 1.13 fold enrichment (6-mer frequency, TF over GST control). The binding signal is 1.15 fold enrichment (6-mer frequency, TF over GST control) in experiment [7] and 1.25 fold enrichment (6-mer frequency, TF over GST control) in experiment [8].

As to ATATAC, the binding signal was 1.19 fold enrichment (6-mer frequency, TF over GST control) in experiment [1]; 1.17 fold enrichment (6-mer frequency, TF over GST control) in experiment [2]; 1.26 fold enrichment (6-mer frequency, TF over GST control) in experiment [3]; 1.29 fold enrichment (6-mer frequency, TF over GST control) in experiment [4]; 1.24 fold enrichment (6-mer frequency, TF over GST control) in experiment [5]; 1.12 fold enrichment (6-mer frequency, TF over GST control) in experiment [6]. For the same sequence, the binding signal is 1.17 fold enrichment (6-mer frequency, TF over GST control) in experiment [7] and 1.19 fold enrichment (6-mer frequency, TF over GST control) in experiment [8].

With TATAAA, the binding signal in experiment [1] is 1.25 fold enrichment (6-mer frequency, TF over GST control); in experiment [2], 1.15 fold enrichment (6-mer frequency, TF over GST control); in experiment [3], 1.27 fold enrichment (6-mer frequency, TF over GST control); in experiment [4], 1.21 fold enrichment (6-mer frequency, TF over GST control); in experiment [5], 1.12 fold enrichment (6-mer frequency, TF over GST control); in experiment [6], 1.24 fold enrichment (6-mer frequency, TF over GST control). The binding signal in experiment [7] is 1.24 fold enrichment (6-mer frequency, TF over GST control); in experiment [8] it was 1.21 fold enrichment (6-mer frequency, TF over GST control).

For TTTGTT, the binding signal in experiment [1] is 1.29 fold enrichment (6-mer frequency, TF over GST control); in experiment [2], 1.27 fold enrichment (6-mer frequency, TF over GST control); in experiment [3] it was 1.26 fold enrichment (6-mer frequency, TF over GST control); in experiment [4] it was 1.33 fold enrichment (6-mer frequency, TF over GST control); in experiment [5], 1.18 fold enrichment (6-mer frequency, TF over GST control); in experiment [6] it was 1.27 fold enrichment (6-mer frequency, TF over GST control). For the same sequence, the binding signal was 1.34 fold enrichment (6-mer frequency, TF over GST control) in experiment [7] and 1.34 fold enrichment (6-mer frequency, TF over GST control) in experiment [8].

In the case of TTCCGG, the binding signal is 4.81 fold enrichment (6-mer frequency, TF over GST control) in experiment [1]; 5.36 fold enrichment (6-mer frequency, TF over GST control) in experiment [2]; 6 fold enrichment (6-mer frequency, TF over GST control) in experiment [3]; 6.57 fold enrichment (6-mer frequency, TF over GST control) in experiment [4]; 5.39 fold enrichment (6-mer frequency, TF over GST control) in experiment [5]; 8.59 fold enrichment (6-mer frequency, TF over GST control) in experiment [6]. Further, the binding signal in experiment [7] is 6.28 fold enrichment (6-mer frequency, TF over GST control); in experiment [8], 6.93 fold enrichment (6-mer frequency, TF over GST control).

Take GATGAT: the binding signal in experiment [1] is 1.5 fold enrichment (6-mer frequency, TF over GST control); in experiment [2], 1.31 fold enrichment (6-mer frequency, TF over GST control); in experiment [3] it was 1.23 fold enrichment (6-mer frequency, TF over GST control); in experiment [4] it was 1.32 fold enrichment (6-mer frequency, TF over GST control); in experiment [5], 1.36 fold enrichment (6-mer frequency, TF over GST control); in experiment [6] it was 1.24 fold enrichment (6-mer frequency, TF over GST control). Besides, the binding signal in experiment [7] was 1.39 fold enrichment (6-mer frequency, TF over GST control); in experiment [8], 1.3 fold enrichment (6-mer frequency, TF over GST control).
